Compound activity (PubChem)
NADH enzymes: inhibitors of enzymes used to reach an NAD/NADH endpoint; coupled PK/LDH NADH assays, four targets; IC50, µM (doses to about 10 µM), for the others: at the highest dose inhibition; 65,000 compounds, 0.02% hits; AID 774;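 active = single-dose screening hits from any of four coupled enzyme assays that gave an IC50 when retested across doses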;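 note: the DPM-DC format reads NADH fluorescence rather than 340 nm absorbance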
Spn MK inh: inhibitors of Streptococcus pneumoniae mevalonate kinase. purified MK, PK/LDH-coupled NADH absorbance 340 nm. inhibition, % at 10 µM. 65,000 compounds, 0.48% hits. AID 555;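 active = ranked among the strongest by inhibition in the single 10 µM screen, a fixed top-ranked set picked for dose follow-up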
Autofluor 339: intrinsic fluorescence of library compounds, ex339/em460 – biochemical, MLSMR library, data from DPM-DC assay, artefact control, profiling panel. compound autofluorescence, ex339/em460 nm, NADH buffer; hits give high values; 1 = no-compound wells, NADH background. fluorescence fold increase at 10 µM. 65,000 compounds, 5.5% hits;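 active = at 10 µM, mean starting fluorescence two-fold or more over control wells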;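 note: signal is the first read of a kinetic run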
Spn PMK inh: S. pneumoniae PMK inhibition. purified PMK, PK/LDH-coupled NADH absorbance 340 nm. inhibition, % at 10 µM. 65,000 compounds, 0.49% hits. AID 539;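 active = top-ranked compounds by inhibition in the single 10 µM screen, taking a fixed number of the strongest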;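 note: 0% = full reaction with DMSO carrier and 100% = background rate without enzyme reaction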
DPM-DC inhibit: blocks S. pneumoniae diphosphomevalonate decarboxylase; purified DPM-DC, PK/LDH coupled NADH fluorescence; calls only at 10 µM; 65,000 compounds, 0.49% hits;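 active = the 320 compounds with the highest percent inhibition in the single-dose primary screen, excluding strongly autofluorescent ones, cut at about 32% in these data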;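 note: kinetic rate of NADH fluorescence loss reporting ADP formed by the decarboxylase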
A340 absorber: compounds absorbing at 340 nm | compound absorbance at 340 nm, fold over control | fold change at 10 µM | 65,000 tested, under 10 active;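 active = at 10 µM dose, initial 340 nm absorbance at least 2 fold that of control wells; inactive = change under 2 fold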;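 note: initial absorbance extrapolated from kinetic A340 decline of NADH oxidation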
* marks the source's active call; other numbers are inactive results; i = inactive; · = not tested or not shown; + = active, no number. Sampled rows, rich in hits. Any-hit rate of the full collection: about 6.3%.

SMILES	NADH enzymes	Spn MK inh	Autofluor 339	Spn PMK inh	DPM-DC inhibit	A340 absorber
c1ccc2c(c1)oc1c(NCCCn3ccnc3)ncnc12	2%	2	1.1	4	i	1.1
CCOC(=O)c1c(NC(=O)c2cccs2)sc2c1CCCC2	17%	14	2.3*	19	·	1.1
CCc1cc2c(NCCN3CCCCC3)ncnc2s1	9%	2	1.1	24	i	1
Cc1ccc(-c2csc3nnc(SCC(=O)N4CCN(Cc5ccccc5)CC4)n23)cc1	8%	8	1	17	i	0.99
Cc1ccc(OCCNS(=O)(=O)c2cccs2)cc1	4%	0	1.1	12	i	0.98
CC(C)(C)NC(=O)c1sccc1C(=O)O	4%	0	1.1	13	i	1
Cc1ccc(C2Nc3ccccc3C(=O)N2Cc2ccco2)cc1 (stereo not given)	7%	8	4*	6	·	1
COc1ccc(C(=O)Nc2nncs2)cc1S(=O)(=O)N1CC(c2ccccc2)CC1=O (stereo not given)	1%	2	1.1	0	i	1
CCOC(=O)Cn1c(=O)oc2cc(S(=O)(=O)Nc3ccc(F)cc3)ccc21	1%	0	1.1	4	i	1.1
CCOc1cccc(C(=O)Nc2cccc(-c3nnc(-c4ccccc4)o3)c2)c1	6%	10	1.1	8	i	1.1
Cc1ccccc1-n1nnnc1SCc1ncc(-c2ccccc2)o1	5%	0	1.1	14	i	1
N#Cc1nc(-c2ccc(Cl)cc2)oc1NCc1cccc2c1OCO2	6%	8	3.8*	3	·	1.1
COc1ccccc1N1C(=O)N(C(C)=O)C2C1Nc1ccccc1N2C (stereo not given)	1%	1	1.2	1	i	1
CCOC(=O)N1CCC(NC(=O)c2cc(C(=O)Nc3ccc(OC)c(OC)c3)ccc2CO)CC1	4%	0	1.1	13	i	1.1
CSc1nc(N(CCO)CCO)c2sc3nc(-c4ccco4)c4c(c3c2n1)CCC4	6%	12	2.3*	0	·	1.1
Cc1ccc(-c2[nH]n3c(=O)c4c(nc3c2C)CCCC4)cc1	12%	15	2.4*	6	i	1
Cc1nc2ccc(C(=O)O)cc2c2c1CC(C)S2 (stereo not given)	2%	9	3*	3	·	1
COc1cc(-c2nc3cnccn3c2Nc2ccccc2)ccc1O	3%	3	2.1*	2	·	1.1
CCOC(=O)N1CCN(C(=O)c2cc3c(=O)[nH]c4ccccc4c3s2)CC1	13%	9	3.7*	17	·	1.1
COc1ccc(-c2noc(CCCC(=O)NCCc3ccccc3)n2)cc1OC	8%	13	1.1	12	i	0.98
Cc1ccc2[nH]c3c(=O)n(CCCN4CCN(C)CC4)cnc3c2c1	8%	10	2.1*	12	i	0.99
CC(C)CCn1cnc2c(c1=O)c1nc3ccccc3nc1n2Cc1ccc2c(c1)OCO2	2%	2	3.6*	2	·	1.1
CC(=O)OC1c2ccccc2C(=O)N1Cc1ccccc1Cl (stereo not given)	1%	4	1	2	i	0.98
CCCCOc1ccc(CN2CCC(O)CC2)cc1	17%	41*	1.1	9	i	1.1
CCOC(=O)N1CCC(NC(=O)c2cnn3c(C(F)(F)F)cc(-c4cccc(OC)c4)nc23)CC1	8%	12	3.8*	3	·	1.1
SMILES	NADH enzymes	Spn MK inh	Autofluor 339	Spn PMK inh	DPM-DC inhibit	A340 absorber
N#Cc1c(-c2ccco2)cc(-c2cccnc2)nc1N	12%	7	3.7*	17	·	1.1
COc1ccc(C2C3=C(CC(C)(C)CC3=O)N(CCN3CCOCC3)C3=C2C(=O)CC(C)(C)C3)cc1	6%	0	3.4*	0	i	1
Cc1cccc(NC(=O)c2cnc3sccn3c2=O)n1	8%	+	0.97	0	i	1.1
COc1cc2cc(CN(CCCO)S(=O)(=O)c3ccccc3Cl)c(=O)[nH]c2cc1OC	17%	8	3.5*	25*	·	1.1
CCOc1ccccc1-n1c(SCC(=O)Nc2ccc(CC)cc2)nc2n[nH]c(C)c2c1=N	13%	0	4.9*	25*	·	1.1
Cc1cc(N/C=C2\CCCCC2=O)no1	7%	15	0.94	0	i	1.2
CCC(=O)Nc1cc(C)c(NC(=O)c2ccccc2OC)cn1	3%	10	1	0	i	0.99
O=C(NCC1COc2ccccc2O1)C1CCCN(S(=O)(=O)c2cnc[nH]2)C1 (stereo not given)	1%	7	1	3	i	0.98
Cn1c(=O)c2c(nc(SCCN3CCCCC3)n2Cc2ccccc2)n(C)c1=O	3%	3	1.1	7	i	1.1
CSc1nnnn1-c1cccc(O)c1	18%	24	1.1	22	i	1.1
CCn1c(C)c(CCC(=O)O)c(=O)n2nc(-c3ccccc3OC)cc12	3%	6	3.1*	11	·	1
O=C(CSc1ccc2nnc(-c3ccccc3)n2n1)NCC1CCCO1 (stereo not given)	10%	5	2.2*	13	i	0.99
COc1ccc(NC(=O)CCN2C(=O)C3CC=C(Cl)CC3C2=O)cc1 (stereo not given)	3%	8	1.1	0	i	1
COc1ccc(NC(=O)c2cnc3sccn3c2=O)cc1OC	5%	3	1	8	i	1.1
O=C(Cn1nnc(-c2ccccc2F)n1)Nc1ccc(S(=O)(=O)NC2CCCC2)cc1	3%	4	1	4	i	0.97
CCOC(=O)C(NS(=O)(=O)c1ccc(Br)cc1)C(C)C (stereo not given)	11%	12	1.1	20	i	1
CN(C)C(=O)c1c(-c2ccccc2)oc2ccc(O)cc12	3%	5	2.2*	0	·	1.1
Cc1ccc(-c2nc3cnccn3c2Nc2ccccc2)o1	9%	10	2.1*	7	·	1.1
CC(=O)c1c(C)[nH]c(C(=O)OCCCCN2C(=O)c3ccccc3C2=O)c1C	6%	3	1.1	14	i	1
COC(=O)C1(C)Nc2ccccc2C(=O)N1c1ccccc1C (stereo not given)	2%	4	2.1*	0	·	1.1
COc1ccc(CCNc2oc(COc3ccccc3F)nc2C#N)cc1OC	6%	5	1.1	13	i	1
Cc1csc(/C(=N\O)c2csc(C)n2)n1	13%	7	0.88	21	i	1
COC(=O)c1[nH]c2ccc(C)cc2c1NC(=O)C(C)N1CCN(C2CCCCC2)CC1 (stereo not given)	8%	7	3.5*	8	·	1.1
CCOC(=O)C(C)Oc1ccc2c(C)cc(=O)oc2c1C(C)=O (stereo not given)	6%	4	1.2	8	i	1
